High-throughput results from PubChem BioAssay.
ST2 IL33 inh – IL1RL1 inhibition; Q01638; AlphaLISA ST2-Fc/biotin-IL-33 interaction, 1 h; inhibition, % for hits at 17 µM; 78,000 tested, 2.3% active; in the data active means inhibition above about 30%
Target sequence (Q01638 whole entry, looked up): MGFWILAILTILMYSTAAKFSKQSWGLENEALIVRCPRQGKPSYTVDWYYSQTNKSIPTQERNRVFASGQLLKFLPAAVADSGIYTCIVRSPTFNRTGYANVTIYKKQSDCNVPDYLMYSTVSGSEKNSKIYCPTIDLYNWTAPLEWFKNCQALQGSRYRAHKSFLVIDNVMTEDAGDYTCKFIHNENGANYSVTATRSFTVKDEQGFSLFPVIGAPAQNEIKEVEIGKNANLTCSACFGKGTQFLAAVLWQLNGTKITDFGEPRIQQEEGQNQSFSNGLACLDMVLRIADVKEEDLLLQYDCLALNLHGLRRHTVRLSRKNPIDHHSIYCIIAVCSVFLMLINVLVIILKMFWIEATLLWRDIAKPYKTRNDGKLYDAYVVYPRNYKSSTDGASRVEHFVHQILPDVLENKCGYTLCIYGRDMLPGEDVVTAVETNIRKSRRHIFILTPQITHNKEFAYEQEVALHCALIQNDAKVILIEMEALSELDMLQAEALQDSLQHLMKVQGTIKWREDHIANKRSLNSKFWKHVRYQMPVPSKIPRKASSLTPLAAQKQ
* hit, by the source's call; i = inactive; ! = not confirmed by another sample. Shown is part of a subset that was picked to be rich in hits.

SMILES	ST2 IL33 inh
Cc1ccc(S(=O)(=O)N2CCN(S(=O)(=O)c3ccc(C)c([N+](=O)[O-])c3)C2)cc1	i
Cc1c(Cl)cccc1N=Cc1nc(-c2ccccc2)oc1O	i
Fc1cccc(-c2nnc3n2N=C(c2cccc(Br)c2)CS3)c1	i
O=C(NCc1ccccc1)c1noc2c1CCc1ccccc1-2	i
COc1cc(/C=C2\C(=O)NC(=O)N(c3cccc(C)c3)C2=O)cc(Cl)c1O	i
O=C(CCN1CCCCO1)NCc1ccc2c(c1)OCCCO2	i
O=C(Nc1nnc(N=Cc2ccco2)s1)c1ccc(S(=O)(=O)N2CCCCC2)cc1	i
CC(=O)c1cccc(NS(=O)(=O)c2c(C)[nH]c(=O)[nH]c2=O)c1	i
Cc1oc(N=Cc2cn(Cc3ccccc3)c3ccccc23)c(C#N)c1C	46%*
O=c1oc2ccc(Cl)cc2nc1C=C(O)c1ccc([N+](=O)[O-])cc1	i
COc1ccc2nc(N=C(N)NC(=O)Nc3ccccc3)nc(C)c2c1	i
CCOc1ccccc1NS(=O)(=O)c1ccc2c(c1)CCC(=O)N2	i
O=C(Nc1nccs1)c1ccc2nc(-c3ccco3)c(-c3ccco3)nc2c1	30%*
N#CSC(C#N)Cc1cccc([N+](=O)[O-])c1 (configuration not stated)	37%*
O=C(c1cc2c(s1)CCCC2)N1CCC(Cn2cc(CCO)nn2)CC1	i
Cc1ccc(NC(=O)c2ccccc2C)c([N+](=O)[O-])c1	i
CCOCCn1nc(C)cc1C(=O)N1C[C@H]2CC=CC[C@H]2C1	i
O=C(c1cc(-c2ccc(Br)cc2)on1)N1CCN(c2ccc(F)cc2)CC1	i
O=C(Nc1cccc(O)c1)c1cccc(S(=O)(=O)N2CCCCC2)c1	i
COc1ccc(N=C2NC(=O)C(CO)(CO)S2)cc1	i
CCCc1nnc([C@H]2CCN(CC(C)(C)C)C2)o1	i
Brc1c(-c2ccccc2)nc2n1-c1ccccc1C2	44%*
O=C(CS(=O)(=O)c1cn(Cc2ccccc2Cl)c2ccccc12)NC1CCCCC1	32%*
COc1cc(CC(=O)O)c([N+](=O)[O-])cc1OC	i
CC(C)CN1CC(C(=O)N2CCc3nc[nH]c3C2)CC1=O (configuration not stated)	i
SMILES	ST2 IL33 inh
O=c1c(Oc2ccc(F)cc2)coc2c(O)c(O)ccc12	41%*
COC(=O)[C@@H]1Cc2ncn(Cc3ccc(OC)cc3)c2CN1C(=O)c1ccc(OC)cc1	i
Cc1c(N=Cc2ccccc2)cc([N+](=O)[O-])cc1[N+](=O)[O-]	i
CCOc1ccc(-c2csc(NC(=O)c3ccc(OC)c(OC)c3)n2)cc1	i
COc1ccc(Br)cc1CN1C(=O)CCC1(C)C(=O)NC1CCCCCCC1 (configuration not stated)	i
O=C(c1ccc(-c2ccsc2)nc1)N1CCCN(c2ncccn2)CC1	i
CCN(CC)CCCNc1c2c(c(C#N)c3nc4ccccc4n13)CCC2	42%*
Cc1ccc(OCC(=O)Nc2cccc(C(=O)Nc3ccccc3C(=O)O)c2)cc1	i
CN1CCN(C(=O)CNS(=O)(=O)c2cccs2)CC1	i
Cc1c(C)n2c3c(cccc13)CCC2	52%*
Cc1ccc(Cl)cc1N1CCN(C(=O)C(NS(=O)(=O)c2cccs2)C(C)C)CC1 (configuration not stated)	i
COCCCN1C(=O)C(=O)C(=C(O)c2ccc(S(=O)(=O)N(C)C)cc2)C1c1ccc(O)cc1 (configuration not stated)	i
CC1=NN(c2ccc(Cl)c(Cl)c2)C(=O)/C1=C/c1ccccc1	i
Cc1cc(Br)cc2c1N(C)C(=O)C2=O	i
O=C(NC1CCCCC1)C1CCN(S(=O)(=O)N2CCCC2)CC1	i
O=C(C(c1ccccc1)c1ccccc1)N1CCCC1	i
COCCNC(=O)C1c2cc(OC)c(OC)cc2C(=O)N(C)C1c1cccs1 (configuration not stated)	i
Cc1cc(NC(=O)CS(=O)(=O)c2cn(Cc3ccccc3Cl)c3ccccc23)no1	i
CCOC(=O)COc1ccc2c(=O)c(-c3ccc(Cl)cc3)coc2c1	i
CCCCN(C)Cc1ccc([N+](=O)[O-])cc1	i
COc1ccc(Nc2c(-c3ccco3)nc3ccc(Br)cn23)cc1	i
Cc1ccc(C2CC(c3ccc(F)cc3)=NN2c2ccccc2)o1 (configuration not stated)	40%*
O=C(O)CCC(=O)N1N=C(c2ccccc2)CC1c1ccc(Cl)cc1 (configuration not stated)	i
